Source: PubChem
Shown is part of a subset that was picked to be rich in hits.
Menin-MLL TR inh – displaces Texas Red mutant MLL peptide from human menin; Menin + Texas Red MLL mutant peptide, fluorescence polarization; Potency, µM (titrated, usually from 61.6 µM), for the others: at the top dose FP activity change, negative = inhibition, actives largely listed as inhibitors; 0.23% of 270,000 active; AID 1768; active = well fitted inhibition curve with a large enough effect in the polarisation, with a control signal flat, not every such curve was filed as active; inconclusive = small, poorly fitted or top-dose-only effect, or effect the other way, or a change in a side signal; inactive = no such curve, though single readings can be large or run the other way; the % refers to the polarisation; note: potency is the fitted concentration of half-maximal effect; % of control where 0% means no effect
Menin-MLL FL inh – displaces fluorescein MLL peptide from human menin; Fluorescence polarization, fluorescein-MLL peptide displacement from menin; FP activity change, % at 61.4 µM; 290,000 tested, under 10 active; active = well fitted curve in the direction sought with a large enough effect in the polarisation, not every such curve was filed as active; inconclusive = small, poorly fitted or top-dose-only effect, or effect the other way, or a change in a side signal; inactive = no such curve, though single readings can be large or run the other way; the % refers to the polarisation; note: % of control where 0% means no effect
GALK inh – galactokinase (human) inhibition; Purified GALK, Kinase-Glo residual ATP luminescence; Potency, µM (doses to about 57.5 µM), inactives show at the top dose activity change, negative = inhibition, hits mostly inhibitors; 0.007% of 270,000 active; AID 1868; note: potency is the fitted concentration of half-maximal effect; % is set by controls: 0 for no effect and ±100 for the full control effect
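Quantitative HTS: GALK 5 nM, ATP 35 uM, galactose 100 uM, 1 h room temperature, then luciferase-based ATP detection.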
S-ASM inh – blocks human secretory acid sphingomyelinase | P17405 | placental ASM, HMU-PC fluorogenic substrate, 60 min | Potency, µM (top dose mostly 57.5 µM), for the others: top-dose activity change, negative = inhibition, usual class: inhibitors | 0.006% of 340,000 active | AID 504937; note: potency is the fitted concentration of half-maximal effect
Target sequence (P17405 47-631 limits assumed): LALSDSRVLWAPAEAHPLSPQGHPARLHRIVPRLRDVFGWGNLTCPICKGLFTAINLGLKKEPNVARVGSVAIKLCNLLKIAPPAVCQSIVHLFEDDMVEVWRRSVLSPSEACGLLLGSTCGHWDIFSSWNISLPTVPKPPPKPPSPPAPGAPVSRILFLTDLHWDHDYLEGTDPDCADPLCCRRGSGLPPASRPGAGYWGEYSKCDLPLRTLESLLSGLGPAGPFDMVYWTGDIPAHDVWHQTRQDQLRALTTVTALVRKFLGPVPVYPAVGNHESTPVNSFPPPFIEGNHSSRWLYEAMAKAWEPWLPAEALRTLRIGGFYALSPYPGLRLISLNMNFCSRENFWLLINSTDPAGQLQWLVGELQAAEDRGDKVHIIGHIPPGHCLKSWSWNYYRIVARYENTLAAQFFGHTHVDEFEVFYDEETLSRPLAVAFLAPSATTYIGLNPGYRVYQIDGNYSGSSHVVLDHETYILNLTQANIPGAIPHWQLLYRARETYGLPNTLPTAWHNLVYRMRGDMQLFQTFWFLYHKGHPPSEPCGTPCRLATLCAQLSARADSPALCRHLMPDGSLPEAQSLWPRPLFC
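Human placenta-derived ASM preincubated with compound 10 min at room temperature, then reacted with 9 uM (final) fluorogenic HMU-PC substrate for 60 min at 37 C. Stop solution raises pH to 10; fluorescence read at Ex 386/Em 447 nm.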
CXXC DNA block – inhibitors of human MLL CXXC domain-DNA interaction | MLL-CXXC / FITC-HOXA9 DNA fluorescence polarization | Potency, µM (highest dose often 115 µM), inactives show at the highest dose activity change, negative = inhibition, usual class: inhibitors | Q03164 | 0.037% of 290,000 active; active = well fitted inhibition curve with a large enough effect in the polarisation, with a control signal flat, not every such curve was filed as active; inconclusive = small, poorly fitted or top-dose-only effect, or effect the other way, or a change in a side signal; inactive = no such curve, though single readings can be large or run the other way; the % refers to the polarisation; note: potency is the fitted concentration of half-maximal effect
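Steps: dispense CXXC domain solution (7 uM) → pin compounds or unlabeled HOX-A9 DNA control → 5 min ambient → add FLSN-HOX-A9 solution (50 nM) → spin → 30 min ambient → fluorescence polarization. Tris pH 7.5/NaCl/DTT/BSA buffer.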
MLL CXXC FP-Fl – MLL CXXC-DNA interaction inhibition, fluorescein FP; 70% of 200 active; shares compounds with CXXC DNA block; Potency, µM (titrated, usually from 345 µM), inactives show top-dose activity change, negative = inhibition, usual class: inhibitors; MLL CXXC-DNA binding, fluorescein FP; AID 624160; note: potency is the fitted concentration of half-maximal effect; nearly all actives have a fitted effect of over 80% in size
MLL CXXC TxRed – disrupts human MLL CXXC domain binding to DNA, Texas Red. shares compounds with CXXC DNA block. MLL CXXC-DNA binding, Texas Red fluorescence polarization. Potency, µM (series often up to 345 µM), inactives show at the top dose activity change, negative = inhibition, most hits filed as inhibitors. 40% of 200 active. AID 624161; note: potency is the fitted concentration of half-maximal effect; % is set by controls: 0 for no effect and ±100 for the full control effect; nearly all actives have a fitted effect of over 75% in size
MLL CXXC TRF – MLL CXXC-DNA interaction inhibition, HTRF readout | 30% of 210 active | Potency, µM (doses to about 172 µM), for inactives: at the top dose activity change, negative = inhibition, actives largely listed as inhibitors | shares compounds with CXXC DNA block | MLL CXXC-DNA binding, HTRF, biochemical; note: % is set by controls: 0 for no effect and ±100 for the full control effect; nearly all actives have a fitted effect of over 80% in size
Numbers without * were called inactive; i = inactive; ? = inconclusive; nt = no result shown; [ ] = dose if it differs, or a comment. Unless noted, calls come from the whole dose curve; as a rule, active = well fitted curve in the direction sought with a large enough effect; inconclusive = small, poorly fitted or top-dose-only effect, or another doubt; inactive = no such curve, though single readings can be large; an effect the other way counts as inactive or inconclusive.

SMILES	Menin-MLL TR inh	Menin-MLL FL inh	GALK inh	S-ASM inh	CXXC DNA block	MLL CXXC FP-Fl	MLL CXXC TxRed	MLL CXXC TRF
COc1cc(C=C2C(=O)c3ccccc3C2=O)ccc1O	nt	13	13%	-2%	?	28µM*	?	51%
COc1cc(C=C2C(=O)c3ccccc3C2=O)cc(OC)c1	nt	5	3%	2%	?	nt	nt	nt
Cc1nc(N=Nc2cc(S(=O)(=O)O)c3cc([N+](=O)[O-])cc(S(=O)(=O)O)c3c2)c(COP(=O)(O)O)c(C=O)c1O	?	3	nt	nt	32µM*	18µM*	36µM*	15µM*
O=C(O)CCN1C(=O)/C(=C\c2cccc(OCC(=O)Nc3ccc(Cl)cc3)c2)SC1=S	nt	14	-2%	?	?	?	142µM*	-61%
COc1ccc2[nH]cc(CCNc3ncncc3-c3ccc(C(=O)N(C)C)cc3)c2c1	2%	-4	nt	nt	nt	nt	nt	nt
CC(C)OC(=O)CC(=O)c1sc2nc3c(cc2c1N)CN(C)CC3	-15%	?	4%	39%	13µM*	45µM*	?	?
CC(=O)OCCn1c2nc(=O)[nH]c(=O)c-2nc2cc(C)c(C)cc21	-2%	?	-4%	-4%	?	1.8µM*	2%	14%
CC1(C)OC(=O)C(=Cc2ccc(-c3ccc(Cl)c(C(=O)O)c3)o2)C(=O)O1	24%	9	-1%	0%	28µM*	16µM*	56µM*	39µM*
C[C@@](Cc1ccccc1)(C(=O)O)N1C(=O)c2ccc(C(=O)O)cc2C1=O	-8%	-1	nt	nt	nt	nt	nt	nt
CC(O)(CC(=O)CC(=O)c1ccccc1)c1ccccc1 (stereo not given)	nt	nt	nt	2%	nt	nt	nt	nt
COc1cc(/C=C(/C#N)C(=O)Nc2ccccc2)ccc1OCc1ccc(C(=O)O)cc1	48%	5	-13%	4%	-6%	nt	nt	nt
O=C1/C(=N\S(=O)(=O)c2cccs2)C([n+]2cccc(Cc3ccccc3)c2)=C([O-])c2ccccc21	nt	?	-4%	-11%	25µM*	142µM*	?	69%
CCCCOc1ccc(C2OC34CCCCC3C(C#N)(C#N)C2(C#N)C(=N)O4)cc1 (stereo not given)	nt	?	-3%	i	9%	nt	nt	nt
Cc1c2cnn(CC(=O)NCCN3CCOCC3)c(=O)c2c(C)n1Cc1ccccc1F	nt	nt	nt	0%	nt	nt	nt	nt
COC(C(=O)C(O)C(C)O)C1Cc2cc3cc(OC4CC(OC5CC(O)C(O)C(C)O5)C(O)C(C)O4)c(C)c(O)c3c(O)c2C(=O)C1OC1CC(OC2CC(OC3CC(O)C(OC)C(C)O3)C(O)C(C)O2)C(O)C(C)O1 (stereo not given)	nt	nt	nt	-25%	nt	nt	nt	nt
COc1cc(/C=C2/SC(=O)NC2=O)ccc1OCc1ccccc1	?	-6	0%	3%	?	nt	nt	nt
O=C1c2cccc3cc([N+](=O)[O-])cc(c23)C(=O)N1CCN1CCCC1	-12%	?	-4%	-4%	?	nt	nt	nt
CC(C)C(=O)Nc1c(-c2ccc(Cl)cc2)c(=O)c2ccccc2n1C	23%	2	1%	4%	?	?	-4%	0%
COc1ccc(C(=O)NC(C)c2ccc(-n3ccnc3)cc2)cc1S(=O)(=O)N1CCOCC1 (stereo not given)	nt	nt	nt	0%	nt	nt	nt	nt
COc1ccc(C=C2C(=O)c3ccccc3C2=O)cc1O	?	21	6%	-3%	?	nt	nt	nt
CC(=O)OCCCN1C(=O)c2cccc3cc(Br)cc(c23)C1=O	-22%	-1	-2%	nt	-6%	nt	nt	nt
CC(C)CCCC(C)C1CC(=O)C2=C3CCC4CC(O)CCC4(C)C3CCC21C (stereo not given)	-12%	-4	nt	nt	-3%	nt	nt	nt
CCOC(=O)/C=C(\C)Sc1cc(O)c2ccccc2c1O	nt	-7	?	-12%	32µM*	?	?	19µM*
Cn1c(=O)n2n(c1=O)[C@H]1[C@H](O)[C@H]3O[C@@H]3/C(=N/OC[C@@H](O)COCc3ccco3)[C@@H]1CC2	16%[11.7 µM]	1[11.7 µM]	nt	nt	nt	nt	nt	nt
CCn1nc(C(=O)OCC(=O)N(CCC#N)c2ccccc2)c2ccccc2c1=O	nt	nt	nt	-2%	nt	nt	nt	nt
SMILES	Menin-MLL TR inh	Menin-MLL FL inh	GALK inh	S-ASM inh	CXXC DNA block	MLL CXXC FP-Fl	MLL CXXC TxRed	MLL CXXC TRF
CCC(C)c1ccc(NC(=O)Nc2cccnc2)cc1 (stereo not given)	?	-6	-4%	-4%	?	-7%	?	1%
N#C/C(=C\c1cccs1)C(=O)c1ccccc1	nt	1	nt	2%	?	3%	113µM*	-14%
Cc1ccccc1NC(=O)c1cccc(S(=O)(=O)Nc2cccc(C(=O)O)c2)c1	27%	-2	6%	2%	-3%	nt	nt	nt
c1ccc2c(c1)Cc1cc3cc4c(cc3nc1-2)OCO4	?	-1	nt	nt	nt	nt	nt	nt
CC[C@@]1(O)C(=O)OCc2c1cc1n(c2=O)Cc2cc3c(CN(C)C)c(O)ccc3nc2-1	-1%	?	nt	89%	45µM*	32µM*	-5%	10%
Cc1[nH]n(-c2ccccc2)c(=O)c1N=Nc1cccc(C(=O)O)c1	?	4	2%	-13%	?	14µM*	?	34%
CC(C)C1OC2(C)OC(=N)C1(C#N)C(C#N)(C#N)C2c1ccccc1 (stereo not given)	3%	?	1%	i	18µM*	89µM*	45µM*	15%
CCN(CC)CCC(c1cc(OC)c(OC)c(OC)c1)c1c(OC)cc(OC)c2c1OC(=O)CC2c1ccc(N(C)C)cc1 (stereo not given)	-2%	1	nt	nt	nt	nt	nt	nt
